An excerpt weighted towards active compounds, which were near 19% of everything screened.
Giardia kill: Small Molecules that selectively kill Giardia lamblia: qHTS; Giardia lamblia trophozoite viability; activity change, % at 7.66 µM, hits read low; 340,000 tested, 0.15% active; AID 540267, 2011; in the data active means activity change below about -80%; inconclusive means between about -30% and that limit;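 further: parasites exposed to compound for two days anaerobically before the ATP read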
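Viability, read as ATP luminescence: trophozoites at 100 cells/well, compound added, 48 hrs anaerobic at 37 deg C, then 15-30 min room-temperature development before reading.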
IL1B secr inh: qHTS for Inhibitors of Inflammasome Signaling: IL-1-beta AlphaLISA Primary Screen; activity change, % at 57.5 µM; 360,000 tested, 4.7% active; AID 743279, 2014; THP-1 LPS/ATP IL-1B secretion, AlphaLISA, 16 h; hits give low values; in the data active means activity change below about -50%; inconclusive means mostly about -30% to -49%
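THP-1 cells pretreated 1 hr with compounds (up to 57.5 uM final), then stimulated with LPS (250 ng/mL final) plus ATP (1.25 mM final); secreted IL-1B measured by AlphaLISA after 16 hr, decreased signal indicating inhibition.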
TDP1 cell CPT: qHTS for Inhibitors of human tyrosyl-DNA phosphodiesterase 1 (TDP1): qHTS in cells in presence of CPT; 420,000 tested, 12% active; chicken DT40 Tdp1-/-;hTDP1 cells + 20 nM CPT, ATP luminescence, 48 h; Potency, µM (top dose mostly 46.2 µM), usual class: inhibitors; further: nearly all actives have a fitted effect of over 55% in size
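Chicken DT40 Tdp1-/- cells complemented with human TDP1, 400 cells/well, exposed to compounds plus 20 nM camptothecin for at least 48 h at 37 C; viability read as ATP content by CellTiter-Glo luminescence.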
TDP1 block: qHTS Assay for Inhibitors of Tyrosyl-DNA Phosphodiesterase (TDP1); Tyrosyl-DNA phosphodiesterase 1 (Homo sapiens), Q9NUW8; recombinant TDP1, AlphaScreen DNA substrate cleavage; 350,000 tested, 0.28% active; Potency, µM (doses to about 130 µM), usual class: inhibitors; further: nearly all actives have a fitted effect of over 40% in size
Target sequence (Q9NUW8 whole entry, looked up): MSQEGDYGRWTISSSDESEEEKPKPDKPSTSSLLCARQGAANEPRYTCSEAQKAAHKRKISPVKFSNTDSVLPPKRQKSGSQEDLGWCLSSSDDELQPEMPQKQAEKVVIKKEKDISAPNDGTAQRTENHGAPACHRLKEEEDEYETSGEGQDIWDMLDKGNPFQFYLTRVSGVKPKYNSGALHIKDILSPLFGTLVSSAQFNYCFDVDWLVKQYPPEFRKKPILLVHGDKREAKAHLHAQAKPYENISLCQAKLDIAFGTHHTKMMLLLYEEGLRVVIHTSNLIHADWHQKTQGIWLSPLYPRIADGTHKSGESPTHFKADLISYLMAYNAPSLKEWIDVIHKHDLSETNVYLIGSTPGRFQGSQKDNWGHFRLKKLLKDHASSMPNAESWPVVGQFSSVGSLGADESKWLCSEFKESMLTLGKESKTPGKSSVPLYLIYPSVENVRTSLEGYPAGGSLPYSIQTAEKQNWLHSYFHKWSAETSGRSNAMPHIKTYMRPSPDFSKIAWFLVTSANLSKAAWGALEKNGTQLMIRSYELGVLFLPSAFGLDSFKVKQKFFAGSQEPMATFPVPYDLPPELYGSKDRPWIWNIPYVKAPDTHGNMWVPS
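Recombinant human Tdp1 (E. coli-expressed, 1 nM final) preincubated with compounds 15 min at room temperature, then 5'-biotin/3'-phosphotyrosine-FITC DNA substrate (15 nM final) added for 5 min. AlphaScreen beads (10 ug/ml final) added 10 min; cleavage lowers signal.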
TDP1 cell noCPT: qHTS for Inhibitors of human tyrosyl-DNA phosphodiesterase 1 (TDP1): qHTS in cells in absence of CPT | DT40 Tdp1-/- hTDP1 cells, no CPT, ATP luminescence, 48 h | AID 686978, 2013 | 420,000 tested, 15% active | Potency, µM (series often up to 46.2 µM), actives largely listed as inhibitors; further: nearly all actives have a fitted effect of over 55% in size
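Luminescent ATP content (CellTiter-Glo) served as the growth readout. Knockout chicken DT40 cells expressing human TDP1 were exposed to compounds without camptothecin for a minimum 48 hr at 37 °C.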
ELG1 repair inh: qHTS screen for small molecules that inhibit ELG1-dependent DNA repair in human embryonic kidney (HEK293T) cells expressing luciferase-tagged ELG1; HEK293T ELG1-luciferase reporter, luminescence, 16 h; DNA damage induced by 5-fluorouridine; Potency, µM (titrated, usually from 46.1 µM), most hits filed as inhibitors; 330,000 tested, 2.3% active; AID 504467, 2011; further: nearly all actives have a fitted effect of over 55% in size
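Luminescence from the luciferase reporter, measured 30 min after ONE-Glo reagent at room temperature, was the read-out. Beforehand, 2,000 cells per well were exposed for 16 hr at 37 °C to 5-fluorouridine together with compound or vehicle.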
Large screens that a line does not name were inactive. Unless noted, the call rests on the fitted dose curve; in most records, active means well fitted curve in the direction sought with a large enough effect; inconclusive means small, poorly fitted or top-dose-only effect, or another doubt; inactive means no such curve, though single readings can be large; an effect the other way counts as inactive or inconclusive.

CC(=O)Nc1cccc(NC(=O)C(=O)NCCc2sc(-c3ccccc3)nc2C)c1	TDP1 cell CPT 1.5µM, TDP1 cell noCPT 1.2µM (no result: Giardia kill, IL1B secr inh, ELG1 repair inh)
Cc1c(Cl)cccc1NC(=O)C(C)n1c(=O)cc(C)c2c(C)nn(-c3ccccc3)c21 (stereo unspecified)	TDP1 cell CPT inconclusive (no result: Giardia kill, IL1B secr inh, ELG1 repair inh)
CCCC[C@@H]1CCCO[C@@](C(=O)NCc2ccccc2)(C(F)(F)F)C1	none (no result: IL1B secr inh, TDP1 cell CPT, TDP1 cell noCPT, ELG1 repair inh)
CCN(CC)c1ncnc2c1ncn2[C@H]1CN(Cc2cccnc2)C[C@@H](CO)O1	IL1B secr inh -56.9 (no result: Giardia kill, TDP1 block, ELG1 repair inh)
CCOC(=O)c1cc(-c2ccc(N3CCOCC3)cc2)nn1-c1ccccc1C(=O)O	TDP1 block 1.58µM
Cc1cc(C)nc(Nc2n[nH]c(COc3ccccc3)n2)n1	TDP1 cell CPT inconclusive, TDP1 cell noCPT 18µM, ELG1 repair inh inconclusive
CCCOc1ccc(-c2csc(N)n2)cc1[N+](=O)[O-]	TDP1 cell CPT 14.6µM, TDP1 cell noCPT 10.3µM, ELG1 repair inh inconclusive
CC(C)(C)OC(=O)N1CCC(NC(=O)c2[nH]cnc2C(=O)Nc2ccccc2F)CC1	TDP1 cell CPT inconclusive, TDP1 cell noCPT inconclusive (no result: Giardia kill, TDP1 block, ELG1 repair inh)
CC(C)c1ccc(NC(=O)CS(=O)(=O)c2cccc3nsnc23)cc1	TDP1 cell noCPT inconclusive (no result: Giardia kill, IL1B secr inh, ELG1 repair inh)
c1ccc(Nc2cccc(Nc3ccccc3)n2)cc1	IL1B secr inh inconclusive, ELG1 repair inh inconclusive
O=C(NCCc1cnc[nH]1)c1ccc(-c2ccccc2)cc1	IL1B secr inh -54, ELG1 repair inh inconclusive (no result: TDP1 block)
Cc1ccc(NC2=C/C(=N/S(=O)(=O)c3cccs3)c3ccccc3C2=O)cc1	IL1B secr inh -89, TDP1 cell CPT 1.8µM, TDP1 cell noCPT 3.3µM, ELG1 repair inh inconclusive
CCOC(=O)c1ccc(NC(=O)c2cc3cc(C)ccc3n2C)cc1	TDP1 cell CPT inconclusive, TDP1 cell noCPT inconclusive (no result: Giardia kill, IL1B secr inh, ELG1 repair inh)
CC(C)(C)n1ncc2c(=O)n(CC(=O)c3ccc(Cl)cc3)cnc21	TDP1 cell CPT 23µM, TDP1 cell noCPT 23µM, ELG1 repair inh inconclusive
O=C(COc1ccc(Cl)cc1)Nc1nc(-c2cccs2)cs1	TDP1 cell CPT inconclusive, TDP1 cell noCPT inconclusive
COC(=O)[C@@]12CCCCN1[C@H](c1ccc(-c3cc(C(C)=O)cs3)cc1)[C@H]1C(=O)N(C)C(=O)[C@H]12	TDP1 cell CPT 5.2µM, TDP1 cell noCPT 3.7µM, ELG1 repair inh inconclusive
CCn1c(O)c(/C=N/N=C2CCCCC2)c2cc(C3=NNC(=O)CC3)ccc21	TDP1 cell CPT 8.2µM, TDP1 cell noCPT 10.3µM
CC(=O)CC1c2cc(F)ccc2C=C(c2ccsc2)N1c1ccc(-c2ccc(C(N)=O)cc2)cc1 (stereo unspecified)	TDP1 cell CPT inconclusive, TDP1 cell noCPT inconclusive (no result: Giardia kill, TDP1 block, ELG1 repair inh)
COc1ccc2c(c1)OC[C@H]1[C@H]2N2C(=O)CN(Cc3ccc(Cl)cc3)C(=O)[C@@]2(C)[C@H]1c1ccccc1	IL1B secr inh inconclusive, TDP1 cell CPT 8.2µM, TDP1 cell noCPT inconclusive
COc1ccccc1CNC(=O)/C=C/c1ccc(S(=O)(=O)N2CCOCC2)cc1	TDP1 cell noCPT inconclusive, ELG1 repair inh inconclusive
COc1ccc(C2C=C3CNS(=O)(=O)C3CC2OC(=O)c2cccs2)cc1 (stereo unspecified)	none (no result: IL1B secr inh, TDP1 cell CPT, TDP1 cell noCPT, ELG1 repair inh)
COc1cccc(CNC(=O)COC(=O)c2cc([N+](=O)[O-])ccc2N2CCCC2)c1	IL1B secr inh inconclusive, TDP1 cell CPT 16.4µM, TDP1 cell noCPT 23.1µM, ELG1 repair inh inconclusive
COc1ccc2c(c1)-c1nc(-n3ncc(C(=O)N(C)CCO)c3C3CC3)ncc1CC2	none (no result: Giardia kill, IL1B secr inh, TDP1 block, ELG1 repair inh)
COc1ccc2c(CNC3CCCCCC3)c(C(=O)O)n(Cc3ccccc3F)c2c1	TDP1 cell CPT inconclusive, TDP1 cell noCPT inconclusive (no result: Giardia kill, IL1B secr inh, ELG1 repair inh)
Cc1cc(=O)n(Cc2c(F)cccc2Cl)c2c1c(C)nn2-c1cccc(F)c1	none (no result: Giardia kill, IL1B secr inh, ELG1 repair inh)
COCCn1c(Cc2ccccc2)nnc1SCC(=O)NC1CC1	none (no result: TDP1 block)
CCOc1ccccc1CNC(=O)c1cnn(-c2ccc(C)cc2)c1-n1cccc1	TDP1 cell CPT inconclusive, TDP1 cell noCPT 21µM (no result: Giardia kill, IL1B secr inh, ELG1 repair inh)
CN(Cc1ccc(Br)cc1)CC(O)COc1cccc(Br)c1 (stereo unspecified)	IL1B secr inh -93, TDP1 cell CPT inconclusive, TDP1 cell noCPT inconclusive
COc1cccc(C(=O)OCC(=O)Nc2ccc(N3CCOCC3)cc2)c1	ELG1 repair inh inconclusive
OC[C@@H]1CN(Cc2ccccc2)C[C@H](n2cnc3c(NC4CC4)ncnc32)O1	none (no result: Giardia kill, TDP1 block, ELG1 repair inh)
COc1cccc(/C=C/c2onc(C)c2S(=O)(=O)N2CCC(C(=O)NC3CCCCCC3)CC2)c1	ELG1 repair inh inconclusive
CC(C)Oc1ccc(C(=O)N2CC(=O)Nc3ccc(F)cc3C2c2ccc(F)cc2)cc1 (stereo unspecified)	TDP1 cell CPT inconclusive, TDP1 cell noCPT inconclusive (no result: Giardia kill, IL1B secr inh, ELG1 repair inh)
Cc1ccccc1OCc1nc2ccccc2[nH]1	TDP1 cell CPT 23µM, TDP1 cell noCPT 16µM, ELG1 repair inh inconclusive
COc1ccc(CSc2nc(C)cc(C)c2S(C)(=O)=O)cc1	TDP1 cell CPT inconclusive, TDP1 cell noCPT inconclusive, ELG1 repair inh inconclusive
O=C(CS(=O)(=O)c1ccccc1)NCc1ccccc1	none
COc1cc(C2C3=C(CC(C)(C)CC3=O)N(C)C3=C2C(=O)CC(C)(C)C3)cc(Br)c1O	none (no result: TDP1 block)
O=C(NCCC1=CCCCC1)c1cc(S(=O)(=O)N2CCOCC2)ccc1F	TDP1 cell CPT 13µM, TDP1 cell noCPT inconclusive
OCCCNc1ncnc2c1ncn2[C@H]1CN(Cc2ccc(-c3ccccc3)cc2)C[C@@H](CO)O1	TDP1 cell CPT 15µM, TDP1 cell noCPT 21µM (no result: Giardia kill, TDP1 block, ELG1 repair inh)
COc1cccc(/C=C/c2onc(C)c2S(=O)(=O)N2CCC(C(=O)N3CCC(C)CC3)CC2)c1	TDP1 cell CPT inconclusive, TDP1 cell noCPT 16.4µM (no result: Giardia kill, IL1B secr inh, ELG1 repair inh)
Cc1c(C(=O)Nc2nnc(C3CC3)s2)oc2ccccc12	ELG1 repair inh inconclusive
Cc1nc(-c2ccccc2)sc1-c1ccc(SCC(=O)Nc2cccc(C(F)(F)F)c2)nn1	TDP1 cell CPT inconclusive (no result: Giardia kill, IL1B secr inh, TDP1 block, ELG1 repair inh)
COC(=O)[C@H](Cc1c[nH]c2ccccc12)NCc1cccc(B(O)O)c1	IL1B secr inh -66 (no result: TDP1 block, ELG1 repair inh)
CCOC(=O)C1=CC[C@]2(C)c3c(c4ccccc4n3C)C(=O)C1N2C	none

Screening data: PubChem, National Center for Advancing Translational Sciences (NCATS)
